Experimental findings from PubChem BioAssay (Tox21) are described below.

Inconclusive results are not listed. Active and inactive are the calls of the source. Calls follow the shape of the full dose curve.
% is scaled to controls: 0 for no effect and ±100 for the full control effect; potency is read from the fitted curve at half-maximal effect.

Chain of Beta-2 adrenergic receptor (Homo sapiens) (P07550 whole entry, looked up): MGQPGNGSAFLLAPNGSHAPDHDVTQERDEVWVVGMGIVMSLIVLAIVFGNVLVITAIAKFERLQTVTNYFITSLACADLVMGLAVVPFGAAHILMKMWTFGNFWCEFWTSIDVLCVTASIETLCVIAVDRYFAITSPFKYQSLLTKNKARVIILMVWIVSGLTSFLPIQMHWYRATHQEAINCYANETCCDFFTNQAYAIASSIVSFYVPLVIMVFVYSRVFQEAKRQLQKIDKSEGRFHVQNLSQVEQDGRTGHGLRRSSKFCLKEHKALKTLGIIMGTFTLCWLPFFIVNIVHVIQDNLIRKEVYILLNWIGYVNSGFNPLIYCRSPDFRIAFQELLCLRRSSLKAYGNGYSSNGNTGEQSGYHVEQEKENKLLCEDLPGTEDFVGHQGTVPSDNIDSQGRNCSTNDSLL

This experiment has as its target Beta-2 adrenergic receptor (Homo sapiens) (UniProt P07550). Kind of experiment: Adrenergic beta2 receptor (ADRB2) small molecule agonists, cell-based qHTS assay (AID 1963593). To be noted: CHO-ADRB2 cells, cAMP HTRF, 30 min; series mostly up to 92.4 µM; activation: at the top concentration. An excerpt:
National Center for Advancing Translational Sciences [NCATS]
Division of Preclinical Innovation [DPI]
U.S. Environmental Protection Agency [EPA]
National Institutes of Environmental Health Sciences [NIEHS]
National Toxicology Program [NTP]
U.S. Food and Drug Administration [FDA]
Beta adrenergic receptors (Beta-ARs) belong to the G-protein coupled receptor (GPCR) superfamily, includes three subtypes - beta1, beta2, and beta3. Beta1-AR is the predominant receptor subtype expressed in the heart, and beta2-AR is expressed in the kidney, lung, blood vessel and in the heart, and beta3 is found in the adipocytes. Beta1 and 2 ARs couple to Gs protein and elevate cyclic adenosine mono phosphate (cAMP), which activates protein kinase A and leads to the downstream signaling responsible for the physiological actions. Beta-AR agonists or antagonists are the most prescribed therapeutic agents for heart failure and asthma, and these were one of the first target receptors for the rational drug design. Tox21 10K compound library was screened using the cAMP-Gs dynamic assay (Cisbio Bioassays, Shelton, CT) to identify agonists/antagonists of the Gs-coupled human adrenergic, beta2 receptor (ADRB2) in the CHO-ADRB2 cell line (Codex BioSolutions, Inc. Gaithersburg, MD), which stably over-expresses ADRB2. The principle of cAMP-Gs dynamic assay is based on HTRF technology, which facilitates the fluorescence resonance energy transfer (FRET) between donor Europium cryptate and acceptor d2-labeled cAMP. The cAMP generated within cells competes with the red acceptor, d2-labled cAMP, for binding to the monoclonal anti-cAMP-cryptate (Europium donor). An increase in intracellular cAMP leads to the disruption of FRET signal, and the signal is inversely proportional to the cAMP concentration. Isoproterenol HCl (Sigma-Aldrich, St. Louis, MO) was used as a positive control in the screening.
Tox21 Assay Protocol Summary:
CHO-ADRB2 cells were dispensed at 1,000/well in 4uL assay medium into white/solid 1536-well plates (Greiner Bio-One North America Inc., Monroe, NC) using a Multidrop Combi dispenser (ThermoFisher Scientific, Waltham, MA). The assay plates were incubated at 37C and 5% CO2 for an overnight (18-20hr). Then positive control and test compounds dissolved in DMSO were transferred to the assay plates at 23nL using a Pintool station (Wako, San Diego, CA). Following the compound and positive control transfer, 1uL stimulation mix containing 100uM IBMX and 25uM Ro-20-1724 was added to each well of the assay plates using BioRAPTR Flying Reagent Dispenser (FRD, Beckman Coulter, Brea, CA). The assay plates were incubated at room temperature for 0.5hr. Then 2.5ul each d2-labled cAMP and anti-cAMP-cryptate solutions were added separately to each well of the assay plates using an FRD and the assay plates were incubated at room temperature for 1hr.
(qHTS replaces the single test concentration by a dilution series.)
Turning to `c1ccc2c(c1)[nH]c1cnccc12`, the “activation” value was -28.9% (inactive).

For `O=C1c2ccccc2C(=O)c2ccccc21`, the activation was -36.8% [at 19 µM] (inactive).

Take `COC(=O)N(C(=O)N1CO[C@@]2(C(=O)OC)Cc3cc(Cl)ccc3C2=N1)c1ccc(OC(F)(F)F)cc1`: the “activation” value is 1.34% (inactive). Still for that read-out and setting: under `CC(C)N(C(=O)SC/C(Cl)=C/Cl)C(C)C` stands -2.46% (inactive).

Turning to `COP(=O)(OC)O/C(C)=C/C(=O)N(C)C`, the “activation” value is 5.09% (inactive).

Turning to `COc1c2c(cc3c1OCO3)CCN(C)C2`, the “activation” value was -17.7% [at 42.5 µM] (inactive).

As to `CN1C(=O)C(O)N=C(c2ccccc2)c2cc(Cl)ccc21` (stereo not given), the Potency was 31.7 µM (active). Consider `ClC(Br)Br`, for which the “activation” value is 3.85% (inactive).

As to `CC(C)COP(=O)(OCC(C)C)OCC(C)C`, the “activation” value is 14.7% (inactive). For the compound `O=S1(=O)OCC2C(CO1)C1(Cl)C(Cl)=C(Cl)C2(Cl)C1(Cl)Cl` (stereo not given), the “activation” value is 25.2% (inactive). Same read-out and setting: the same measure for `O=S(=O)(Cl)c1ccccc1`: -27.7% (inactive); for `C[C@]12CC[C@@H]3c4ccc(OC(=O)N(CCCl)CCCl)cc4CC[C@H]3[C@@H]1CC[C@@H]2O`: 14.2% [at 42.5 µM] (inactive). As to `CNN`, the “activation” value was -10.7% (inactive).

Take `Cc1c([N+](=O)[O-])cc2c(c1[N+](=O)[O-])C(C)(C)CC2(C)C`: the “activation” value is 3.89% (inactive). Still for that read-out and setting: under `CCS(=O)(=O)c1cccnc1S(=O)(=O)NC(=O)Nc1nc(OC)cc(OC)n1` stands -0.146% (inactive). Turning to `Cc1cc(=O)[nH]o1`, the “activation” value is -38.6% (inactive). Same read-out and setting: under `Cc1nc(N(C)C)nc(OC(=O)N(C)C)c1C` stands -0.0578% (inactive); under `CCOP(=S)(OCC)SCSP(=S)(OCC)OCC`, 6.86% (inactive). On the same count and under the same terms, the same measure for `C[C@@H]1CC2=CC(=O)CC[C@@H]2[C@H]2CC[C@@]3(C)[C@@H](CC[C@]3(C)O)[C@@H]21`: -8.03% [at 42.5 µM] (inactive). Take `CCCCC/C=C\C/C=C\C/C=C\C/C=C\CCCC(=O)NCC(=O)O`: the “activation” value was -3.72% [at 42.5 µM] (inactive).

Consider `C[C@H]1O[C@@H](O[C@H]2[C@@H](O)C[C@H](O[C@H]3[C@@H](O)C[C@H](O[C@H]4CC[C@@]5(C)[C@H](CC[C@@H]6[C@@H]5CC[C@]5(C)[C@@H](C7=CC(=O)OC7)CC[C@]65O)C4)O[C@@H]3C)O[C@@H]2C)C[C@H](O)[C@@H]1O`, for which the “activation” value is -12.6% [at 42.5 µM] (inactive).

Regarding `COc1ccc(CN2CCNCC2)c(OC)c1OC`, the “activation” value was 14.8% [at 42.5 µM] (inactive). On the same count and under the same terms, under `COP(=S)(OC)Oc1ccc([N+](=O)[O-])c(C)c1` stands 8.58% (inactive). Same read-out and setting: the same measure for `O=S(=O)(NS(=O)(=O)C(F)(F)F)C(F)(F)F`: 23.2% (inactive); for `COc1ccc(Cc2nccc3cc(OC)c(OC)cc23)cc1OC`: 16.6% [at 42.5 µM] (inactive). The same measure, in the same setting: the same measure for `CCC1COC(Cn2cncn2)(c2ccc(Cl)cc2Cl)O1` (stereo not given): -19.8% (inactive); for `[F][Sn]([c]1ccccc1)([c]1ccccc1)[c]1ccccc1`: -41.5% (inactive). For `CCC[N+](CCC)(CCC)CCC`, the “activation” value was 0.482% (inactive). Still for that read-out and setting: under `C[C@H]1[C@H](c2ccc(Cl)cc2)SC(=O)N1C(=O)NC1CCCCC1` stands 1.15% (inactive); under `COc1cccc2c1C(=O)c1c(O)c3c(c(O)c1C2=O)C[C@@](O)(C(=O)CO)CC3OC1CC(N2CCOC(OC)C2)C(O)C(C)O1` (stereo not given in full), -9.09% [at 42.5 µM] (inactive). The same measure, in the same setting: under `CN(C)CCc1c[nH]c2ccccc12` stands 10.3% (inactive); under `CCOP(O)OCC`, -8.75% (inactive). With `ClCc1cccc(Cl)c1`, the “activation” value was 4.65% [at 42.5 µM] (inactive).

With `CCC(C)(C)C(=O)OC1=C(c2ccc(Cl)cc2Cl)C(=O)OC12CCCCC2`, the “activation” value is -18.3% (inactive). Still for that read-out and setting: under `C[N+]1(C)[C@@H]2CC[C@H]1CC(OC(=O)C(CO)c1ccccc1)C2` (stereo not given in full) stands 14.3% [at 42.5 µM] (inactive). On the same count and under the same terms, under `O=C(O)[C@H](O)[C@@H](O)C(=O)O` stands -6.11% (inactive). Still for that read-out and setting: the same measure for `c1cc[n+]2c(c1)-c1cccc[n+]1CC2`: 12.7% [at 42.5 µM] (inactive). With `O=c1oc2ccccc2c(O)c1Cc1c(O)c2ccccc2oc1=O`, the “activation” value was 1.01% [at 42.5 µM] (inactive). The same measure, in the same setting: the same measure for `CCCN(CCC)CCc1c[nH]c2ccccc12`: -21.6% (inactive); for `CCCOCC(=Nc1ccc(Cl)cc1C(F)(F)F)n1ccnc1`: -53.4% (inactive).
